Measured values: the supplement of paper PMC10849652
The full data set covers some 7,900 targets. This sample favours those with a hit. About 0.6% of all pairs of compound and target were hits. Values without a mark were called inactive.

Experiments:
Test in all cases: log2 fold change, soluble protein after heating vs DMSO (PISA); higher = thermal stabilisation; K562 cells, 10 uM, 30 min; active = over 0.2 and 3.5 SD of the protein, either way, in both replicates (recomputed)
IRAK-1-4 Inhibitor I = compound: C1COCCN1CCN2C3=CC=CC=C3N=C2NC(=O)C4=CC(=CC=C4)[N+](=O)[O-] [IRAK-1-4 Inhibitor I]
How it was run: (§1)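 K562 cells (2×10^6 cells/mL) were treated with 10 μM compound for 30 min, and aliquots were heated for 3 min over 48°C-58°C. Pooled aliquots were extracted in PBS with 0.5% NP-40 at 4°C, and the supernatant after 21,000xg for 90 min was measured by TMTpro 16plex LC-MS/MS with channel sums equalised. Reported thermal stability, relative to control samples and from duplicates, is a log2 fold change.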

ibrutinib = compound: C=CC(=O)N1CCC[C@@H](n2nc(-c3ccc(Oc4ccccc4)cc3)c3c(N)ncnc32)C1 [ibrutinib]
How it was run: as §1

[1] = compound: CC(=O)c1cnc2ccc(-c3cc(Cl)c(O)c(Cl)c3)nc2c1N[C@H]1CC[C@H](CN(C)C)CC1
How it was run: as §1

ralimetinib = compound: CC(C)(C)Cn1c(N)nc2ccc(-c3[nH]c(C(C)(C)C)nc3-c3ccc(F)cc3)nc21 [ralimetinib]
How it was run: as §1

[2] = compound: CC(C)(O)CC(=O)NCCn1ccc2ncnc(Nc3ccc(Oc4cccc(C(F)(F)F)c4)c(Cl)c3)c21
How it was run: as §1

[3] = compound: CC(C)C1=C2N=C(C=C(N2N=C1)NCC3=CC=CC=C3)NCCCCCCN
How it was run: as §1

[4] = compound: CC(C)C[C@@H](C=O)NC(=O)[C@H](CC(C)C)NC(=O)[C@H](CC(C)C)NC(=O)OCc1ccccc1
How it was run: as §1

pinometostat = compound: CC(C)N(C[C@H]1O[C@@H](n2cnc3c(N)ncnc32)[C@H](O)[C@@H]1O)[C@H]1C[C@@H](CCc2nc3cc(C(C)(C)C)ccc3[nH]2)C1 [pinometostat]
How it was run: as §1

[5] = compound: CC1=C(C(CC(=O)N1)C2=CC=C(C=C2)C(F)(F)F)C(=O)NC3=C(C=C4C(=C3)C=NN4)F
How it was run: as §1

[6] = compound: CC1=C(C2=C(C=C1)C(=O)C3=CC=CC=C3N2CCCN)C
How it was run: as §1

UniProt P14854, sequence (P14854 whole entry, looked up): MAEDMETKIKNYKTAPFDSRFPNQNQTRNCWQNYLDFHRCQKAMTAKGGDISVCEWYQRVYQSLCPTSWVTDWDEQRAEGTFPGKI
UniProt Q6NZI2, sequence (Q6NZI2 whole entry, looked up): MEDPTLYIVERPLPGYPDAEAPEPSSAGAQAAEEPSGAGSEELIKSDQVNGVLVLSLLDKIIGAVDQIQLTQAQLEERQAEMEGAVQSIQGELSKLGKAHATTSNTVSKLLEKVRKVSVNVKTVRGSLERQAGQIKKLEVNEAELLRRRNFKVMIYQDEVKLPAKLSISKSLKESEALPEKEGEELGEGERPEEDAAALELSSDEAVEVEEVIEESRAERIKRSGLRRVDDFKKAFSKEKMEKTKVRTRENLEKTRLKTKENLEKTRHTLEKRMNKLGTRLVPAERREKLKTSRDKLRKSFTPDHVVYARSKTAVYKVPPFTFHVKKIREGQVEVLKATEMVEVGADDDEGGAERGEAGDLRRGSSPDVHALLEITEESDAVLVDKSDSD
UniProt P42574, sequence (P42574 whole entry, looked up): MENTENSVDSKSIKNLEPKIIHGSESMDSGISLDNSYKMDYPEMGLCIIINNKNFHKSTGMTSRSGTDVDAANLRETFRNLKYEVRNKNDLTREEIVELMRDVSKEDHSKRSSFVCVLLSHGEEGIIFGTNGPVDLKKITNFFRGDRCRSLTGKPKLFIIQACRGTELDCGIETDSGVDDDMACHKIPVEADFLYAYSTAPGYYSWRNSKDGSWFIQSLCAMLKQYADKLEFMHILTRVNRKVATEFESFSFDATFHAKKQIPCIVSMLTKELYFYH
UniProt Q13111, sequence (Q13111 whole entry, looked up): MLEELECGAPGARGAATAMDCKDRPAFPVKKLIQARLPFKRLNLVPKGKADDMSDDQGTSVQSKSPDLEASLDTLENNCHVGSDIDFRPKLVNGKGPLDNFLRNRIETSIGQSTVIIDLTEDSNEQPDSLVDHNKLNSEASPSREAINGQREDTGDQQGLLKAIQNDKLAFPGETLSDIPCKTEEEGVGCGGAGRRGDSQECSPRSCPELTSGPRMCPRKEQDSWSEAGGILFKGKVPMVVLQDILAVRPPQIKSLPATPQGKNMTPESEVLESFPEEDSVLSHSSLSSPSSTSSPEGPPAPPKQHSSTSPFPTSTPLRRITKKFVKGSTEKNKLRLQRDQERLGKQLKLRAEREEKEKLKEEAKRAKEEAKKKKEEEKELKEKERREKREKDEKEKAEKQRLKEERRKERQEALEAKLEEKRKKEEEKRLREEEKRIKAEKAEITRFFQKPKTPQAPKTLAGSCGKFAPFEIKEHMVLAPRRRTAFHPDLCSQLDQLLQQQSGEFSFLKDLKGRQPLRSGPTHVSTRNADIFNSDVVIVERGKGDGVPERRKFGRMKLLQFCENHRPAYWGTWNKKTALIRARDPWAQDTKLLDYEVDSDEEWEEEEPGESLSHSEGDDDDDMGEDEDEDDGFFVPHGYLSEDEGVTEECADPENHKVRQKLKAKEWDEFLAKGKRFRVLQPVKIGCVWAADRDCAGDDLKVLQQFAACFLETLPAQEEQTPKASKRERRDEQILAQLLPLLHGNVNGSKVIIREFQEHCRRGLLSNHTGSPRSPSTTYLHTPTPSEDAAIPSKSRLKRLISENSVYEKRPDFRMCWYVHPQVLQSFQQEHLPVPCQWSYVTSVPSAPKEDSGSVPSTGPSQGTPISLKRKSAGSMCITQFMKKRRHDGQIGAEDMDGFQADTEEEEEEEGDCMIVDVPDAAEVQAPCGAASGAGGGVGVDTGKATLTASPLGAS
UniProt P23786, sequence (P23786 whole entry, looked up): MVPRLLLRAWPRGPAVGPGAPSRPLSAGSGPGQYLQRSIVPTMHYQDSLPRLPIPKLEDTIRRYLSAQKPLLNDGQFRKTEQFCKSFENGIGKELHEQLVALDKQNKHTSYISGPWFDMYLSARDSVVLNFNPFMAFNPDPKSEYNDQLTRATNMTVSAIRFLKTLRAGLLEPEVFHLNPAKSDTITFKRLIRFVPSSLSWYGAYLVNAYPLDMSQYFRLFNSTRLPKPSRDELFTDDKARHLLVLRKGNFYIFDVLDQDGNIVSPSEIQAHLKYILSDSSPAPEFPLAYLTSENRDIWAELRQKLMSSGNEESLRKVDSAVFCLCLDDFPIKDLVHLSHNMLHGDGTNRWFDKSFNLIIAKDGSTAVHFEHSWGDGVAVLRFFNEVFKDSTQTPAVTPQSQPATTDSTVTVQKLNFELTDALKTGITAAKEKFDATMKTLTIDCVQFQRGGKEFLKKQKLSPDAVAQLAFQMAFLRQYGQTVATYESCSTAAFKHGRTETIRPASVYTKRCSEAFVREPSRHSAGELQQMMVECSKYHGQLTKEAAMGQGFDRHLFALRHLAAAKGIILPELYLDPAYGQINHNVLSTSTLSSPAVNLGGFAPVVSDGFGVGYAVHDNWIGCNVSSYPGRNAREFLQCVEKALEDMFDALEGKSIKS
UniProt P24863, sequence (P24863 whole entry, looked up): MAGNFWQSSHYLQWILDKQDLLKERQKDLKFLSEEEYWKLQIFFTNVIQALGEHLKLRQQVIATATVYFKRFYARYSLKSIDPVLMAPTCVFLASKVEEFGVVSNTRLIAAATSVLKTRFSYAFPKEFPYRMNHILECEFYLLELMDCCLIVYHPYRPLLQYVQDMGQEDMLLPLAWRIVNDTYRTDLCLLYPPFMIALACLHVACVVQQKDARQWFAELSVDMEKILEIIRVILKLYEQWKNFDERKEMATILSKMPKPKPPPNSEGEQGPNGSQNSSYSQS
UniProt Q96JM3, sequence (Q96JM3 whole entry, looked up): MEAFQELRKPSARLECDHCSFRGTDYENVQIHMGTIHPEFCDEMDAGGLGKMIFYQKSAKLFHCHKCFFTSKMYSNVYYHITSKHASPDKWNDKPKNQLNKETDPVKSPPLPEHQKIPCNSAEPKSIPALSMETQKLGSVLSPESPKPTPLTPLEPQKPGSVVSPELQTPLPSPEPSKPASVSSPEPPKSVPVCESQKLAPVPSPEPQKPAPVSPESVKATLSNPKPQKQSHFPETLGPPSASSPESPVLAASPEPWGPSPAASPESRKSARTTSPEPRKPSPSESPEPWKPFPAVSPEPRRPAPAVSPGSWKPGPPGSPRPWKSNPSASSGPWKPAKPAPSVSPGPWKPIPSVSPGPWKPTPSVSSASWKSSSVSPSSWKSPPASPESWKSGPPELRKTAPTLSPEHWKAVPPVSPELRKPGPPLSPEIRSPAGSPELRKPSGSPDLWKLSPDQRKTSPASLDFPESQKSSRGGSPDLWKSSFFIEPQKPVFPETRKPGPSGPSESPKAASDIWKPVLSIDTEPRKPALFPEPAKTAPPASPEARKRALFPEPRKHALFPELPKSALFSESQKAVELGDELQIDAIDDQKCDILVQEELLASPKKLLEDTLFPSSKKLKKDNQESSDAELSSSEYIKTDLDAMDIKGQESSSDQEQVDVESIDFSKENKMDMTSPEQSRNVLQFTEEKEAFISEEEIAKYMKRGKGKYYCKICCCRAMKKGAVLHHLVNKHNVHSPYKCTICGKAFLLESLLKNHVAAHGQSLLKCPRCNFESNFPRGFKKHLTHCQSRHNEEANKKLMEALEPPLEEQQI
UniProt O75956, sequence (O75956 whole entry, looked up): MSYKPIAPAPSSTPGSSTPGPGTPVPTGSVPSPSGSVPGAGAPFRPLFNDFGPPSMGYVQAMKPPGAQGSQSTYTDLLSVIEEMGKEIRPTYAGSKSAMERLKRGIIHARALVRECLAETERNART
UniProt Q99653, sequence (Q99653 whole entry, looked up): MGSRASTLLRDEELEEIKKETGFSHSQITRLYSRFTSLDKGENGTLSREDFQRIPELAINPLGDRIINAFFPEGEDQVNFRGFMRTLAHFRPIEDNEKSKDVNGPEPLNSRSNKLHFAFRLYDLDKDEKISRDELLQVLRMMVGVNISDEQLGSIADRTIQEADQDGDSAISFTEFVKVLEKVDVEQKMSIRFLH
UniProt Q7L3B6, sequence (Q7L3B6 whole entry, looked up): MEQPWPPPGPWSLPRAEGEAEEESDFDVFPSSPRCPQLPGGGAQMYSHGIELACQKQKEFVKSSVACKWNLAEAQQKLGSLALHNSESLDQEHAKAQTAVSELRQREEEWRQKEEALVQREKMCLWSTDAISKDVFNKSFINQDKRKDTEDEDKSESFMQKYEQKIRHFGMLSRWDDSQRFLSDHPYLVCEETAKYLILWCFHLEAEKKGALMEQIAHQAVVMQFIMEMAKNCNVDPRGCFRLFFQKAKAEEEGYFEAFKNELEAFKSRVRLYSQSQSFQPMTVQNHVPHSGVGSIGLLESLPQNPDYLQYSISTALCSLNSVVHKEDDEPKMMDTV
UniProt O75794, sequence (O75794 whole entry, looked up): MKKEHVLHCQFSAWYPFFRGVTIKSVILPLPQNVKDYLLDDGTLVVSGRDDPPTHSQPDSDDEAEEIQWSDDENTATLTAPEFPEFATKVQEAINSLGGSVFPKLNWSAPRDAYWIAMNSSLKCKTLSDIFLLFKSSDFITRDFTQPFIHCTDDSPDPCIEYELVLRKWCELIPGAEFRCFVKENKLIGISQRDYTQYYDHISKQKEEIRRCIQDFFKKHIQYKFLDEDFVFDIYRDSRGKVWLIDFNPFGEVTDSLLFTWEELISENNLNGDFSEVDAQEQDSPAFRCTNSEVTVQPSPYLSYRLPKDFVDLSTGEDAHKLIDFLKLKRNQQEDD
UniProt P46108, sequence (P46108 whole entry, looked up): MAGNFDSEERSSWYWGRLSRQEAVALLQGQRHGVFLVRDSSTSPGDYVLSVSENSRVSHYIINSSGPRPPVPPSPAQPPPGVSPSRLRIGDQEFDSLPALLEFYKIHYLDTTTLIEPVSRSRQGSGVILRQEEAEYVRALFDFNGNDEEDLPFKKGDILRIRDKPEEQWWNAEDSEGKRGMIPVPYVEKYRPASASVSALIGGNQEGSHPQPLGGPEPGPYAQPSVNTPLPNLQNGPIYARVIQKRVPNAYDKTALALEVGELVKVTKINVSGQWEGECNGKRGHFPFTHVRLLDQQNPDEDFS
UniProt Q8NHZ8, sequence (Q8NHZ8 whole entry, looked up): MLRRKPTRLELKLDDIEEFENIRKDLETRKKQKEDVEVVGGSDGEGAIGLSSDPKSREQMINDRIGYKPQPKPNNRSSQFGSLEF

Target | log2 fold change (IRAK-1-4 Inhibitor I) | log2 fold change (ibrutinib) | log2 fold change [1] | log2 fold change (ralimetinib) | log2 fold change [2] | log2 fold change [3] | log2 fold change [4] | log2 fold change (pinometostat) | log2 fold change [5] | log2 fold change [6]
CCNT1 (UniProt O60563) | -0.004 | 0.001 | -0.603 (active) | 0.054 | 0.042 | -0.375 (active) | 0.105 | 0.213 | -0.003 | -0.112
CRK (UniProt P46108) | -0.046 | -0.097 | -0.887 (active) | -0.013 | -0.007 | -0.003 | 0.032 | -0.037 | -0.011 | 0.07
CDK2AP2 (UniProt O75956) | -0.087 | 0.011 | 0.094 | 0 | -0.077 | 0.258 | -0.438 (active) | -0.135 | 0.03 | 
CASP8 isoform 9 (UniProt Q14790) | -0.056 | -0.027 | 0.098 | -0.058 | -0.092 | -0.264 | -0.025 | 0.124 | 0.028 | 0
CCAR2 isoform 2 (UniProt Q8N163) | -0.111 | -0.061 | -0.037 | 0.027 | -0.222 | -0.477 (active) | -0.004 | -0.039 | 0.111 | -0.252
C19orf53 (UniProt Q9UNZ5) | -0.136 | 0.031 | 0.12 | 0.201 | 0.043 | 0.013 | 0.126 | 0.32 | 0.079 | -0.546
CASP3 (UniProt P42574) | 0.074 | 0.008 | 0 | -0.022 | 0.043 | 0.048 | 0.067 | -0.076 | 0.011 | 0.05
CDC26 (UniProt Q8NHZ8) | -0.014 | -0.003 | 0.099 | 0.188 | 0.007 | -0.01 | -0.04 | -0.128 | 0.005 | 0.049
CELF2 isoform 3 (UniProt O95319) | 0.009 | -0.022 | 0.009 | 0.055 | -0.003 | -0.015 | 0.249 | -0.047 | -0.027 | 0.418 (active)
CCDC59 (UniProt Q9P031) | -0.083 | -0.051 | 0.224 | 0.28 | -0.073 | 0.093 | 0.197 | 0.233 | 0.036 | -0.468
CDC25B isoform 4 (UniProt P30305) | 0.068 | 0.037 | -0.302 | 0.079 | -0.049 | 0.021 | -0.02 | 0.007 | 0.155 | 
CA8 (UniProt P35219) | 0.027 | 0.004 | -0.091 | 0.033 | -0.036 | -0.056 | 0.011 | -0.008 | -0.021 | -0.046
CNOT1 (UniProt A5YKK6) | -0.07 | -0.024 | -0.029 | 0.028 | -0.063 | -0.101 | 0.039 | 0.027 | 0.009 | 0.063
CAVIN1 (UniProt Q6NZI2) | -0.064 | -0.002 | 0.011 | 0.393 | 0 | -0.156 | -0.011 | 0.2 | 0.06 | -0.437 (active)
CHAMP1 (UniProt Q96JM3) | 0.047 | 0.066 | -0.207 | 0.033 | -0.036 | -0.047 | -0.015 | 0.034 | 0.004 | -0.23 (active)
CHAF1A (UniProt Q13111) | 0 | -0.143 | -0.118 | 0.056 | 0.067 | -0.066 | 0.08 | -0.028 | -0.042 | 
COX5B (UniProt P10606) | 0.008 | -0.012 | -0.079 | 0 | 0.106 | 0.428 (active) | -0.082 | -0.071 | 0.003 | 0.204
CCNC (UniProt P24863) | 0.071 | -0.082 | 0.595 (active) | -0.027 | 0.053 | 0.041 | 0.071 | -0.058 |  | 
COX6B1 (UniProt P14854) | -0.046 | -0.038 | -0.013 | -0.144 | -0.103 | 0.038 | -0.01 | 0.017 | 0.045 | 0.103
CDC123 (UniProt O75794) | -0.023 | -0.009 | -0.026 | -0.015 | -0.088 | -0.05 | 0.037 | -0.009 | 0 | 0.001
CDKN1B (UniProt P46527) | 0.023 | 0.015 | 0.173 | -0.024 | 0.012 | 0.215 | 0.536 (active) | -0.023 | 0.018 | 
CDC37L1 (UniProt Q7L3B6) | 0.004 | -0.018 | -0.012 | -0.059 | -0.118 | -0.004 | 0 | -0.015 | 0.062 | -0.281
C9orf72 (UniProt Q96LT7) | 0.016 | 0.022 | -0.001 | 0.035 | -0.051 | 0.029 | -0.019 | 0.135 | -0.095 | 0.048
C4orf33 (UniProt Q8N1A6) | 0.038 | 0.137 | -0.049 | -0.073 | 0.005 | -0.076 | 0.032 | 0 | -0.01 | -0.03
CPT2 (UniProt P23786) | 0.101 | 0.095 | 0.201 | -0.079 | -0.704 (active) | -0.488 | 0.16 | -0.145 | -0.051 | 0.256
CHP1 (UniProt Q99653) | 0.091 | -0.024 | 0.001 | 0.145 | -0.017 | 0.017 | -0.061 | -0.02 | -0.017 | -0.047
COCH (UniProt O43405) | 0.001 | 0.058 | 0.045 | 0.041 | 0.331 (active) | 0.021 | -0.019 | 0.043 | -0.072 | -0.353
CDK5RAP1 (UniProt Q96SZ6) | -0.067 | 0.018 | 0.111 | -0.057 | -0.055 | -0.066 | -0.015 | 0.025 | -0.038 | 0.099
